Sampled rows, rich in hits. Any-hit rate of the full collection: about 3.5%.
MITF inh = inhibitors of human MITF. AID 1259374. inhibition, % at 2.6 µM. AlphaScreen MITF homodimerization, bead proximity signal. 650,000 compounds, 0.91% hits; in the data active = inhibition above about 50%;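 also: 0% = vehicle wells with protein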
GPR151 ag = human GPR151 activation | PathHunter beta-arrestin GPR151 cells, luminescence | activation, % at 11.2 µM | 650,000 compounds, 1% hits; in the data active = activation above about 4.9%;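 also: 0% = median of compound wells and 100% = cells with positive control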
Target sequence (Q8TDV0 whole entry, looked up): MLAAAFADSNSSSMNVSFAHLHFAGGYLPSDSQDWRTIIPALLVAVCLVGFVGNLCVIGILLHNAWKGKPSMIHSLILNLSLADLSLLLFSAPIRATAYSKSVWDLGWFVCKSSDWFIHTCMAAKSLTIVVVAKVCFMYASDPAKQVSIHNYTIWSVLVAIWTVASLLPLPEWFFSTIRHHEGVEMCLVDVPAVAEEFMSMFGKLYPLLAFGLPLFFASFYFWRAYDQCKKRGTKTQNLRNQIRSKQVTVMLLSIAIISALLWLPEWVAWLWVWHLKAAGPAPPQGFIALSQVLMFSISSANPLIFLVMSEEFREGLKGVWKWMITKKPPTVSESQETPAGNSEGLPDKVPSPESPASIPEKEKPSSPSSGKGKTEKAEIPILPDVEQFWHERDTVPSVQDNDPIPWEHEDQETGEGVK
TEAD-YAP block = TEAD-YAP interaction inhibition; HEK-TIYL cells, TEAD-Gal4/YAP UAS-luciferase luminescence; inhibition, % at 9.12 µM; 640,000 compounds, 1.4% hits; in the data active = inhibition above about 32%;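 also: 0% = median of test compound wells and 100% = reference inhibitor wells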
FBW7 activator = activators of human E3 ligase FBW7. Q969H0. AlphaScreen FBW7–phospho-cyclin E peptide binding, activator screen. normalized activity (activation), % at 26.1 µM. 650,000 compounds, 0.13% hits. AID 1259310; in the data active = normalized activity above about 1.9%;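 also: purified mutant Fbw7 with reduced substrate affinity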
MITF confirm = confirmation of human MITF inhibitors; 4,700 compounds, 16% hits; inhibition, % at 2.6 µM; AlphaScreen MITF homodimerization, biotin/His-MITF beads; shares compounds with MITF inh;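 active = inhibition above a cutoff derived from the DMSO control wells, cut at about 28% in these data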;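 also: 0% = MITF dimer wells with DMSO only; inhibitors lower the bead chemiluminescence by keeping MITF from dimerizing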
AS interf DR = optically interferes with AlphaScreen signal in dose response; IC50, µM; shares compounds with MITF inh; 480 compounds, 6% hits; AlphaScreen optical interference counterscreen, cell-free; AID 1259373; call rule not given here
AS interf ctr = optically interferes with AlphaScreen signal. shares compounds with MITF inh. LysRS AlphaScreen counterscreen, signal interference, triplicate. inhibition, % at 2.6 µM. 4,700 compounds, 7.6% hits;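 active = inhibition above a cutoff derived from the DMSO control wells, cut at about 30% in these data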
An asterisk follows results filed as active; . = not tested or not shown.

SMILES | MITF inh | GPR151 ag | TEAD-YAP block | FBW7 activator | MITF confirm | AS interf ctr | others
Cc1cc(C)cc(NC(=O)CN2CCc3ccccc3C2)c1 | 69* | 0 | 3 | 0 | 0 | 5
CCC(=O)c1ccccc1OCCN1CCN(CC)CC1 | 68* | 3 | -2 | 0 | 15 | 18
CN(C)CCCNCC(=O)c1c(-c2ccccc2)n(C)c2ccccc12 | 51* | 0 | -12 | 1 | -7 | 8
CCC(C)NC(=O)CSc1ncnc2nc(N3CCc4ccccc4C3)sc12 (stereo unspecified) | 10 | 1 | 5 | 0 | . | .
O=c1c2c3c(sc2nc2c4ccccc4c(Cl)nn12)CCCCC3 | -4 | 0 | -5 | 0 | . | .
CCOc1cc(C=O)ccc1OC(=O)c1ccccc1I | 5 | 3 | 8 | 0 | . | .
COc1ccc(N=C(NOC(C)=O)c2ccc(Cl)cc2)c(OC)c1 | 10 | -1 | 2 | 0 | . | .
Cc1ccc(-c2noc(C3CCCN(S(=O)(=O)c4ccc(C(C)(C)C)cc4)C3)n2)o1 (stereo unspecified) | 77* | -1 | 4 | 0 | 12 | 15
Cc1cc(OCCCCN2CCN(C)CC2)ccc1[N+](=O)[O-] | 56* | -1 | -7 | 0 | 7 | 3
O=C(CNCCc1ccccc1)Nc1ccccc1N1CCOCC1 | 51* | 0 | -11 | 0 | 6 | 12
N#C/C(=C\c1nn(CCO)c(N)c1C#N)c1ccc(Cl)cc1Cl | 63* | 0 | -2 | 0 | -6 | -1
O=C(Cn1cnc2ccccc21)N/N=C/c1ccc(O)c(O)c1 | -9 | -1 | -14 | 0 | . | .
COc1cc(CN2CCN(c3ccccc3OC)CC2)c([N+](=O)[O-])cc1OC | 21 | 0 | 2 | 0 | . | .
COc1cccc(NCc2ccc(O)c3ncccc23)c1 | 56* | 0 | 92* | -2 | 93* | 92*
Cc1ccc(N(CC(=O)NC(C(C)C)C(C)C)S(C)(=O)=O)cc1C | 68* | 2 | 12 | 0 | 7 | 14
COc1ccc(OC)c(/C=C/C(=O)NCCN2CCC(N(C)C3CCCCC3C)CC2)c1 (stereo unspecified) | 52* | -1 | 2 | 0 | -1 | 14
Cc1ccc(OCCCCN2CC(C)OC(C)C2)c([N+](=O)[O-])c1 (stereo unspecified) | 63* | 3 | 4 | 0 | -9 | -5
O=[N+]([O-])c1cccc(CN2CCN(C3CC4CCC3C4)CC2)c1 (stereo unspecified) | 57* | 1 | 4 | 0 | 27 | 17
CCCc1nnc(NC(=O)CN2C(=O)C3C4C=CC(C4)C3C2=O)s1 (stereo unspecified) | 58* | 2 | -8 | 0 | -6 | -10
Cc1cccc(NC2(C(F)(F)F)N=C3SCCN3C2=O)n1 (stereo unspecified) | 80* | -1 | -7 | 0 | 8 | 10
O=c1cc(/C=C/c2ccc(O)cc2)nc2nn[nH]n12 | 57* | -2 | 1 | -1 | 39* | -2 | AS interf DR=>6.5
COc1ccc(S(=O)(=O)N2CCN(c3ccccc3F)CC2)cc1 | 22 | 0 | -11 | 0 | . | .
O=C(c1cccc(NS(=O)(=O)Cc2ccccc2)c1)N1CCOCC1 | 3 | 1 | 6 | 0 | . | .
Cc1ccc(C(C)C)c(OCC(=O)Nc2cc(-c3nc4cc(Cl)ccc4o3)ccc2C)c1 | -6 | -2 | -16 | 0 | . | .
O=C(c1ccccc1F)N1CCN(Cc2cccnc2)CC1 | 63* | 1 | 9 | 0 | -16 | -6
SMILES | MITF inh | GPR151 ag | TEAD-YAP block | FBW7 activator | MITF confirm | AS interf ctr | others
O=C(NCc1cccc(C(F)(F)F)c1)c1ccc2nc(Nc3ccc(-n4ccnc4)cc3)sc2c1 | -1 | 0 | 11 | 0 | . | .
Fc1ccc(CN2CCN(CC3CC4C=CC3C4)CC2)cc1 (stereo unspecified) | 79* | 0 | 7 | 0 | 7 | 20
Cc1ccc(C(C)C)cc1OCCOCCN1CCCC1 | 54* | -2 | 4 | 0 | -5 | -14
O=C(CSCc1ccccc1)Nc1cccc(-c2nc3ccccc3[nH]2)c1 | 3 | -2 | -21 | 0 | . | .
c1ccc(-c2nc(NCCCn3ccnc3)cc(-c3ccncc3)n2)cc1 | 44 | -2 | -4 | -1 | . | .
O=C(c1ccccc1F)N1CCC(O)(c2cccnc2)CC1 | 29 | 4 | -3 | 0 | . | .
COC(=O)c1cc(S(=O)(=O)NCCCN(C)Cc2ccccc2)c[nH]1 | 56* | 0 | 3 | 1 | 13 | 5
COc1cc(CN2CCN(Cc3c[nH]c4ccccc34)CC2)cc(OC)c1OC | 56* | 1 | 8 | 0 | 17 | 17
COc1ccc(C(=O)Nc2ccc3oc(-c4ccc(C(C)(C)C)cc4)nc3c2)cc1[N+](=O)[O-] | 11 | 1 | -3 | 0 | . | .
CCCc1nc2c(sc3nc4c(cc32)COC(C)(C)C4)c(=O)n1Cc1cccnc1 | 6 | 1 | 3 | 0 | . | .
c1ccc(-c2noc(-c3cccc4ccccc34)n2)nc1 | 11 | -5 | 29 | 0 | . | .
N#Cc1cc2c(nc1SCC(=O)Nc1ccc3ccccc3c1)CCCCC2 | 4 | -2 | 8 | 0 | . | .
O=C(c1ccco1)N1CCN(C2CCN(Cc3ccccc3)CC2)CC1 | 60* | 1 | -5 | 0 | -9 | 4
CC(=O)N(Cc1ccco1)Cc1cc2cc(C)c(C)cc2n2nnnc12 | 18 | 0 | 0 | 0 | . | .
COc1ccc(NS(=O)(=O)c2ccc(F)cc2)c(OC)c1 | 8 | 0 | 15 | 0 | . | .
COc1ccc(CC(=O)Nc2cc(Nc3ccccc3C(=O)NC[C@H](O)C(=O)N(C)C)ccn2)cc1 | 27 | 0 | -3 | 0 | . | .
COc1ccc(OC)c(CN2CCN(C3CCCC3)CC2)c1 | 70* | -1 | 5 | 0 | 4 | 7
O=C(NNC(=S)NC1CCCCC1)C(=O)NNC(=S)NC1CCCCC1 | 62* | -1 | -2 | 0 | 8 | -11
O=c1[nH]c(CNCCN2CCOCC2)nc2sc3c(c12)CCC3 | 105* | -1 | 2 | -1 | 19 | 100*
Cc1ccc(OCCCN2CCCCC2)c([N+](=O)[O-])c1 | 87* | -1 | -28 | 0 | -5 | 10
COc1ccc(CN2CCN(Cc3ccccc3[N+](=O)[O-])CC2)cc1OCc1ccccc1 | 82* | 1 | -2 | 0 | 7 | 9
COc1ccc(CN2CCCC(C(=O)N3CCCC3)C2)c(OC)c1 (stereo unspecified) | 54* | -1 | 8 | 0 | -15 | -3
CCOC(=O)C1CCN(c2c(NCc3ccc(OC)cc3)c(=O)c2=O)CC1 | -10 | 0 | 58* | 0 | . | .
CCOC(=O)C1CCN(C/C=C/c2ccccc2OC)CC1 | 33 | 0 | 3 | 0 | . | .
Cc1ccc(C)c(NC(=O)CN(C)S(=O)(=O)c2ccc(Br)cc2)c1 | -5 | 0 | 6 | 0 | . | .
Cc1ccc(S(=O)(=O)N2CCN(Cc3ccccc3C(F)(F)F)CC2)cc1 | 67* | 2 | -38 | 0 | 4 | 12
